# Assay results taken from PubChem BioAssay (NCI).
# Where “and” joins values, the source holds several entries; their conditions need not be identical. Equal entries are not always repeated. About 83,000 compounds went through this panel and 20% of them were active in at least one assay; those are over-represented in the sample as a whole.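 Single-concentration screen, 48 h exposure, 96-well plates. Endpoint: percent growth. Below 10 = active.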 Unmarked numbers belong to inactive results.
# System: MCF7 breast
# Assay: NCI-60 one-dose screen, 48 h (100 = growth as untreated, 0 = no growth, -100 = all killed)
# Settings: 10 µM
# Procedure: Growth inhibition of the MCF7 human tumor cell line is measured as a screen for anti-cancer activity. Cells are grown in 96 well plates and exposed to the test compound for 48 hours. Compounds are tested at a single concentration, which is 10^-5 M for most compounds. The reported endpoint is percent growth (GI% or GIPRCNT), where numbers from 0 - 100% represent growth inhibition, and numbers from -100% - 0 represent cell death. For example, a value of 40 represents 60% growth inhibition. A value of 0 means no net growth occurred over the course of the experiment. A value of -40 indicates 40% of cells at the beginning of the experiment died by the end of the experiment. A value of -100 means all cells are dead at the end of the experiment.
# NCI-60 Human Tumor Cell Lines Screen was performed using the standard one-dose NCI protocol, which is described in more detail at https://dtp.cancer.gov/discovery_development/nci-60/default.htm.
# Compounds with GIPRCNT values below 10 were considered active. Activity score was based on GIPRCNT using the following formula: […]
# Score is 0 for GIPRCNT values of 100 or above, 50 for GIPRCNT values of 0, and 100 for GIPRCNT values of -100.
row,SMILES,growth [%]
1,CS/C(=C\c1ccc(C(=O)c2ccc(C)cc2)n1C)S(C)=O (stereo not given),89.6

# Same assay, conditions: 10 µM unless noted
row,SMILES,growth
1,CCOP(=O)(OCC)/C(C#N)=C/c1c(C)[nH]c2ccccc12,96.2%
2,CSc1nc(N)c(N)c(N)n1,105%
3,Oc1cccnc1CN1CCOCC1,95.2% and 90.7%
4,CCOC(=O)C1=CC(=O)CC(C)(C)O1,109%
5,Clc1ccc2c(c1)N(C1CCCN(Cc3ccccc3)C1)c1ccccc1S2 (stereo not given),18.4%
6,O=C(OCc1ccccc1)c1ccccc1,107% and 94.3%
7,CCN(C)c1ccccc1,90.7%
8,COC(=O)c1nc(N)nc(C(=O)OC)c1C(=O)c1cccc2ccccc12,94.5%
9,Cc1onc(-c2c(F)cccc2Cl)c1-c1ncc(-c2ccc(Cl)cc2)o1,61.9% and 20.5%
10,COc1cc(NCCCCCNC(C)C)c2ncccc2c1,85.3% and 86.4%
11,Nc1ccc(Cl)c(S(=O)(=O)O)c1,101%
12,C/C=C(/C(=O)NC(N)=O)C(C)C,94%
13,CC1CC(O)CC(C)(C)C1.CC1CC(O)CC(C)(C)C1.CC1CC(O)CC(C)(C)C1.CC1CC(O)CC(C)(C)C1.[Ti] (stereo not given),99.8%
14,NC1=NC(c2ccccc2)N=C(Nc2ccccc2)N1 (stereo not given),13.7% and 22%
15,COc1ccc(CCl)c(C)c1OC,103%
16,CN(C)CC(CN(C)C)C(O)c1ccccc1 (stereo not given),98.5%
17,Nc1nc(N)c2cc(S(=O)(=O)c3ccccc3)ccc2n1,40.2% and 29.5%
18,O=C1c2ccccc2CN1c1ccccc1,106%
19,CS(=O)(=O)c1nsc(N)n1,99.8%

row,SMILES,growth
1,Nc1c(Cl)cc2c(c1Br)C(=O)c1ccccc1C2=O,99.8%
2,ON=C(C1CCCCC1)C1CCCCC1,93.3%
3,N#Cc1c(N)nc2c(c(-c3ccc(Cl)cc3)nn2-c2ccccc2)c1C#N,97.1% [100 µM]
4,CC(C)(C)C1CCC(=NO)CC1 (stereo not given),83.9%
5,CCOC(=O)C(N)Cc1cc(I)c(O)c(I)c1 (stereo not given),107% and 103%
6,Nc1[nH][nH]c(=O)c1N=Nc1ccccc1,92.9% and 94.5%
7,CN(C)C(=N)N=C(N)N,96.7% and 146%
8,COc1ccc2oc3cc(NCCN(C)C)ccc3c(=O)c2c1,84.4% and 67.8%
9,C(=N\OCCc1ccccc1)/c1ccccn1,92.9% and 105%
10,c1ccc2c[n+](Cc3ccc4ccccc4n3)ccc2c1,72.2%
11,COC(=O)c1nc(=S)[nH]c(C(=O)OC)c1C(=O)c1ccc(OC)cc1,93.6%
12,Cc1cc(=NO)cc(C)n1O,87.6%
13,CC(=O)c1cc2ccccc2o1,95.6%
14,COC(=O)c1cc(C(=O)OC)cc([N+](=O)[O-])c1,98%
15,S=c1nn[nH]n1C1CCCCC1,101%
16,CC1NC(C)c2ccc3ccccc3c2O1 (stereo not given),92%
17,O=C(NC(=O)c1ccc(F)c(Cl)c1)NC1CC1,100% and 89.6%
18,CCCCCCC(C)CC1=C(O)c2ccccc2C(=O)C1=O (stereo not given),25.9%
19,O=[N+]([O-])c1ccc(N2CCN=N2)cc1,87.5%

# Same assay, conditions: 100 µM
row,SMILES,growth [%]
1,CS/C(=C\c1ccc(C(=O)c2ccc(C)cc2)n1C)S(C)=O (stereo not given),70.7
